Drawing on the OligoGym collection, this text covers sensor-assay potency score (higher = more potent) for 22 sequences.
Note: reference of the scale not given here.

The first test addresses LRRC15. The test can be described thus: pooled miR-30 sensor sort-seq; sequence = guide strand. As to conditions: shRNA.
TTCTTGCAGCAGCAACAGCCGA displayed a sensor-assay potency score (higher = more potent) of -1.7.
On the same count and under the same terms, in the case of TTGTTGGACAGGTAGAGTCTCT it was -0.632; in that of TTGGACAGGTAGAGTCTCTGGA, 0.0615.
Sequence AACAGCAACGTTGACATTGATG showed a sensor-assay potency score (higher = more potent) of -1.31.
For TAACCTAGGCTGGTTGAGCAGG, the sensor-assay potency score (higher = more potent) is -0.94.
For TTGAGGTTGCTGCACTGGGAGA, the sensor-assay potency score (higher = more potent) is -1.66.
Same read-out and setting: as for TTGAGTTCAGTGATGTGCGTGT, the figure is 0.975.
Sequence TAGTCAGATCAGTGTAGTCTTC gave a sensor-assay potency score (higher = more potent) of -1.03.
On the same count and under the same terms, as for TTCTTCTCAATCCTCAGGGCGA, the figure is -1.09; as for TCTTGCAGCAGCAACAGCCGAC, -0.387.
TTGAGCAGGAGCCAGTTGCGGA had a sensor-assay potency score (higher = more potent) of -0.932.

Another test addresses LRRC19. Described as above. As to conditions: shRNA.
For the sequence TAAACTGTAGTGATCCTGCATT, the sensor-assay potency score (higher = more potent) was -0.636.
The same measure, in the same setting: as for TATGTCTGTAGAACTCTTGTGT, the figure is 0.236; as for TTGATTATGAGGACTCAGCAAA, -0.795; as for TATAGTAACATCTTTCTTGATA, -0.839.
The sequence TTCTGCTTCATGCTCTTCCAGG had a sensor-assay potency score (higher = more potent) of -0.767.
In the case of TTACTGTATTTGAACCTGCTTG, the sensor-assay potency score (higher = more potent) was -0.499.
Turning to TTATGTAAGATAGTAACCTTGT, the sensor-assay potency score (higher = more potent) turned out to be 0.182.
Sequence TATGTAACTGTCAACTACCGAG gave a sensor-assay potency score (higher = more potent) of -0.747.
TTCATGAATAATTTAGACCTTT showed a sensor-assay potency score (higher = more potent) of -0.134.
In turn, TAACTGTCAACTACCGAGGAGT registered a sensor-assay potency score (higher = more potent) of -0.999.
Sequence TTTGATATTGTAGCTCTGCAGG showed a sensor-assay potency score (higher = more potent) of -1.09.
